The text below walks through data of PubChem BioAssay AID2517 (National Center for Advancing Translational Sciences (NCATS), 2010).

About 1,200 (0.34%) of roughly 350,000 compounds were called active. About 3% were inconclusive and are not listed. Only a selection was taken, and actives are over-represented in it overall. Unmarked numbers belong to inactive results. Calls follow the shape of the dose curve; as a rule, active = well fitted inhibition curve with a large enough effect; inconclusive = small, poorly fitted or top-dose-only effect; inactive = no such curve, though single readings can be large or run the other way.
Potency is read from the fitted curve at half-maximal effect.

Chain of DNA repair nuclease/redox regulator APEX1 (Homo sapiens) (P27695 whole entry, looked up): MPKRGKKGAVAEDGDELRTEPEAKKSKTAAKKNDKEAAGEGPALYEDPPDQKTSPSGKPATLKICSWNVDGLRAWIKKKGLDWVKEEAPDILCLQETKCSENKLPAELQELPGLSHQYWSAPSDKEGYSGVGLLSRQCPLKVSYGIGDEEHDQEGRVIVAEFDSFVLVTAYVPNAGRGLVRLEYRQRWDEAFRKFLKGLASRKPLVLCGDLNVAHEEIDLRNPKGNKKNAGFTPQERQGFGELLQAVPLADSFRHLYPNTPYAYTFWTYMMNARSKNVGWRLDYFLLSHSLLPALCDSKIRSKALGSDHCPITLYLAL

The target of the assay is DNA repair nuclease/redox regulator APEX1 (Homo sapiens) (UniProt P27695). Nature of the assay: qHTS Assay for Inhibitors of the Human Apurinic/apyrimidinic Endonuclease 1 (APE1). Also: nearly all actives have a fitted effect of over 55% in size.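 As to activity change, negative = inhibition: plate controls were vehicle for no effect and reference inhibitor for full effect.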 The following applies: recombinant APE1, TAMRA/BHQ-2 abasic DNA cleavage fluorescence; activity change, negative = inhibition: at 65.8 µM (top of the series). The text has this:
The apurinic/apyrimidinic endonuclease APE1 is the primary mammalian enzyme responsible for the removal of abasic (or AP) sites in DNA and functions centrally in the base excision DNA repair (BER) pathway. […] Thus, targeting APE1 could improve the efficacy of current treatment paradigms by promoting selective sensitization or protection of diseased and normal cells, respectively.
Inhibition of APE1 activity was screened by utilizing double-stranded short substrate containing tetrahydrofuran (THF) abasic site labeled with rhodamine-type fluorophore (TAMRA) at the 5'-end and with non-fluorescent Black Hole Quencher-2 (BHQ-2) at the opposing 3'-end. An increase in the fluorescence intensity due to incision of the abasic site by APE1 was used to measure the enzyme activity.
NIH Chemical Genomics Center [NCGC]
NIH Molecular Libraries Probe Centers Network [MLPCN]
Assay Provider: David M. Wilson, III, National Institute on Aging, NIH
Three uL of enzyme solution (0.75 nM APE1 final concentration) was dispensed to 1536-well Greiner black solid bottom plates. […] The plates were incubated for 15 min at room temperature, and then 1 uL of substrate solution (50 nM final concentration of TAMRA/BHQ-2) was added to start the reaction. The plates were immediately transferred into ViewLux High-throughput CCD imager (Perkin-Elmer) in order to measure the reaction progress in kinetic mode (three reads every 60 seconds) using 525 nm excitation and 598 nm emission fluorescence protocol. The fluorescence intensity difference between the third and the first time points was used to compute reaction progress. Results were normalized to buffer only columns and NSC13755 positive controls and negative control DMSO treated wells.
On to `CC(C)=CCC[C@]1(C)[C@@H](CC=C(C)C)C[C@@]2(CC=C(C)C)C(=O)[C@]1(C(=O)C(C)C)C(=O)C(CC=C(C)C)=C2O`, for which the “activity change, negative = inhibition” value was -2.28%.

For `CC[C@H](C)[C@H](NC(=O)[C@H](CCCNC(=N)N)NC(=O)[C@H](CCCNC(=N)N)NC(=O)[C@H](CC(C)C)NC(=O)[C@H](Cc1ccccc1)NC(=O)CNC(=O)CNC(=O)[C@@H](N)Cc1ccc(O)cc1)C(=O)N[C@@H](CCCNC(=N)N)C(=O)N1CCC[C@H]1C(=O)N[C@@H](CCCCN)C(=O)N[C@@H](CC(C)C)C(=O)N[C@@H](CCCCN)C(=O)N[C@@H](Cc1c[nH]c2ccccc12)C(=O)N[C@@H](CC(=O)O)C(=O)N[C@@H](CC(N)=O)C(=O)N[C@@H](CCC(N)=O)C(=O)O`, the “activity change, negative = inhibition” value is -1.98%.

Consider `C[C@H]1COC(=O)[C@H](CC(=O)OC(C)(C)C)C/C=C\C[C@@H](CC(=O)N[C@H](CO)Cc2ccccc2)C(=O)N1`, for which the “activity change, negative = inhibition” value is 4.54%.

For `c1ccc2cc(C3=NCCN3)ccc2c1`, the “activity change, negative = inhibition” value was -6.2%.

On to `Cc1cc(C)c2c(=O)[nH]c(SCC(=O)Nc3ccc(Br)cc3)nc2n1`, for which the “activity change, negative = inhibition” value is 5.12%.

For the molecule `CO[C@H]1COC(=O)[C@@H](OCc2ccccc2)/C=C\[C@H](C)[C@@H](OC)COC(=O)[C@H](OCc2ccccc2)/C=C\[C@@H]1C`, the activity change, negative = inhibition was 33.1% [at 12.4 µM].

As to `C=C[C@](C)(O)CCC1C(=C)CCC2[C@@](C)(CO)CCC[C@@]12C` (some centres undefined), the “activity change, negative = inhibition” value was -0.9%.

Regarding `CCCCc1nn(-c2ccccc2C(F)(F)F)c(=O)n1Cc1ccc(-c2ccccc2S(=O)(=O)NC(=O)c2sccc2C)cc1`, the “activity change, negative = inhibition” value is -6.08%.

Turning to `COc1ccc(-c2nn(-c3ccccc3)cc2/C=C2/SC(=S)N(CCCC(=O)O)C2=O)c(C)c1`, the Potency is 29.9 µM (active).

Turning to `COC(=O)C1(C(C)=O)CC2=CC[C@H]3C(=O)N(c4ccccc4)C(=O)[C@H]3[C@@H]2Cc2ccccc2[C@@H]1C[N+](=O)[O-]` (some centres undefined), the Potency entry is “inactive”.

For `COc1ccc2[nH]c3c(C)c4cc[n+](C)cc4c(C)c3c2c1`, the Potency is 12.6 µM (active).

As to `Cc1ccc(C(=O)Nc2ccc3c(c2)OCO3)cc1S(=O)(=O)N1CCCCC1`, the “activity change, negative = inhibition” value is -8.39%.

As to `Cc1ccc(C(=O)NNC(=O)c2cc3cc4ccccc4nc3s2)cc1`, the Potency was 22.4 µM (active).

For the molecule `N#Cc1c(-c2cccs2)nc(SCC(=O)c2ccc(Br)cc2)[nH]c1=O`, the Potency was 39.8 µM (active).

For the molecule `CNS(=O)(=O)c1cccc(C(=O)OCC(=O)N2c3ccccc3NC(=O)C2(C)C)c1`, the Potency is 15 µM (active).

Take `O=C(CCNC(=O)c1ccccc1Cl)NN=Cc1ccco1`: the “activity change, negative = inhibition” value was -5.79%.

Turning to `Clc1ccc(CSc2nnc3c(n2)[nH]c2ccccc23)cc1`, the “activity change, negative = inhibition” value was -0.131%.

With `COc1ccc2c(c1)O[C@@H](c1ccc3c(c1)OCO3)[C@H](OC(=O)NCc1ccco1)C2=O`, the Potency result was “inactive”.

On to `C1CCC2OC2C1` (centres undefined), for which the “activity change, negative = inhibition” value was -0.558%.

As to `COc1ccc2[nH]c(=S)cc(C)c2c1`, the “activity change, negative = inhibition” value was 17.4%.

Turning to `O=C(CCc1n[nH]c(=O)[nH]c1=O)N/N=C/c1ccc(Br)o1`, the “activity change, negative = inhibition” value is -7.77%.

Regarding `COCCNc1ncnc2ccc(-c3cccnc3)cc12`, the “activity change, negative = inhibition” value was -1.42%.

For `COc1ccc(C(=O)N2CCC3(CC2)CCN(c2ccccn2)CC3)cc1`, the “activity change, negative = inhibition” value is 4.46%.

Consider `CC(C)C1=CC2=CC[C@@H]3[C@](C)(CO)CCC[C@]3(C)C2CC1` (some centres undefined), for which the “activity change, negative = inhibition” value is 0.19%.

As for `CC(C)(C)c1ccc(OC2C=CC(C#Cc3ccccc3)OC2CO)cc1` (centres undefined), the activity change, negative = inhibition is 3.5% [at 12.4 µM].

In the case of `CC1CCCN(C(=O)c2cc(-c3ccco3)nc3ccccc23)C1` (centres undefined), the “activity change, negative = inhibition” value was 17.7%.

Turning to `OC[C@H]1O[C@@H](n2cnc3c(N[C@H]4CC5CCC4C5)ncnc32)[C@H](O)[C@@H]1O` (some centres undefined), the “activity change, negative = inhibition” value is 13.8%.

Regarding `CCOC(=O)C1=C(C)N=C2c3ccccc3C(=O)C2C1c1ccc(Br)cc1` (centres undefined), the “activity change, negative = inhibition” value was -2.57%.

As for `CSc1nnc(SCc2nc3sc(C(=O)O)c(C)c3c(=O)[nH]2)s1`, the Potency is 25.1 µM (active).

Consider `CCCCC/C=C\C/C=C\CCCCCCCCCC(N)=O`, for which the “activity change, negative = inhibition” value is 3.71%.

For `COc1ccc(CC(N)C(=O)NC2C(O)[C@H](n3cnc4c(N(C)C)ncnc43)O[C@@H]2CO)cc1` (some centres undefined), the “activity change, negative = inhibition” value is -0.283%.

In the case of `Cc1ccc(Br)cc1`, the “activity change, negative = inhibition” value is -0.853%.

`Nc1nc2c(nc(Cl)n2C2OC(CO)C(O)C2O)c(=O)[nH]1` (centres undefined): the “activity change, negative = inhibition” value was 12.3%.

Consider `CC1(C)C=CC(=O)[C@]2(C)C1CC(=O)[C@]1(C)C2CC[C@@]2(C)C(c3ccoc3)OC(=O)C3OC321` (some centres undefined), for which the “activity change, negative = inhibition” value is 0.648%.

For the molecule `CC(C)(C)OC(=O)C[C@@H]1C/C=C\C[C@H](CC(=O)N[C@@H](CO)Cc2ccccc2)C(=O)N[C@H](Cc2ccccc2)COC1=O`, the “activity change, negative = inhibition” value is -4.67%.

For the molecule `O=C(c1ccco1)N1CCC[C@@]2(CCN(c3ccccc3)C2)C1`, the “activity change, negative = inhibition” value is 2.31%.

`CC[C@@]12C=C(/C=C/c3ccccc3)[C@](CC)(C1)[C@H](c1ccccc1)CC2=O`: the “activity change, negative = inhibition” value was 17.2%.

For the molecule `COc1c(O)cc2oc(-c3ccc(O)c(O)c3)cc(=O)c2c1O`, the Potency was 7.08 µM (active).

For `O=C(CSc1nc2ccccc2c(=O)[nH]1)Nc1nc(-c2ccc(Br)cc2)cs1`, the “activity change, negative = inhibition” value was -13.4%.
